# Reference: publication PMC7862700, “An all-to-all approach to the identification of sequence-specific readers for epigenetic DNA modifications on cytosine”
# What was measured:
# Assay in all cases: DAPPL (digital affinity profiling via proximity ligation, sequencing); 10 mM Tris-HCl pH 7.5, 50 mM NaCl, 1 mM DTT, 4% glycerol, room temperature, 30 min; GST-TFs on glutathione beads, 16-mer random dsDNA library, 0.1% formaldehyde crosslink after washing; high values mean tight binding
# [1] = target: T1, FLI1 (Homo sapiens, UniProt Q01543 1-452); details: protein: recombinant; tags: N-terminal GST; dsDNA, one strand shown
# T1 sequence: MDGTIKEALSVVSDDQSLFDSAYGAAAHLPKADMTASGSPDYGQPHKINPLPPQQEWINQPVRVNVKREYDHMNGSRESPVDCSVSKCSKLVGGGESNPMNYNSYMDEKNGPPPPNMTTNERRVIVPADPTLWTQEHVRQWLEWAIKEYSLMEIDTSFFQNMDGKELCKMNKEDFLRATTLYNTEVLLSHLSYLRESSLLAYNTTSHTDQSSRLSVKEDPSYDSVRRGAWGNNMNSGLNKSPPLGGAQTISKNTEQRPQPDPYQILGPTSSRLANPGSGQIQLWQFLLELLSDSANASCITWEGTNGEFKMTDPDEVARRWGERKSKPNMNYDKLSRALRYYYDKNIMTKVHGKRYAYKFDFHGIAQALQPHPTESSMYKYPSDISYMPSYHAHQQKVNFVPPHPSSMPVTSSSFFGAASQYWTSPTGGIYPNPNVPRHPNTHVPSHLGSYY
# Procedure, shortened: (§1)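 Sequencing on an Illumina NextSeq500 followed washing, crosslinking with 0.1% formaldehyde, proximity ligation (BsaI/T4 ligase, 1 h, 37 °C) and PCR amplification of pools that had been incubated for 30 min at room temperature with 200 nmole of a random double-stranded 16-mer DNA library in Tris/NaCl/DTT/glycerol buffer. Each pool held DNA-barcoded human transcription factors, expressed in yeast as GST fusions and captured on glutathione beads, plus a tag-only sample. Binding signal is a hexamer's read frequency for a factor divided by its frequency in the tag-only sample.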
# [2] = target: T2, ELK1 (Homo sapiens, UniProt P19419 1-428); details: protein: recombinant; tags: N-terminal GST; dsDNA, one strand shown
# T2 sequence: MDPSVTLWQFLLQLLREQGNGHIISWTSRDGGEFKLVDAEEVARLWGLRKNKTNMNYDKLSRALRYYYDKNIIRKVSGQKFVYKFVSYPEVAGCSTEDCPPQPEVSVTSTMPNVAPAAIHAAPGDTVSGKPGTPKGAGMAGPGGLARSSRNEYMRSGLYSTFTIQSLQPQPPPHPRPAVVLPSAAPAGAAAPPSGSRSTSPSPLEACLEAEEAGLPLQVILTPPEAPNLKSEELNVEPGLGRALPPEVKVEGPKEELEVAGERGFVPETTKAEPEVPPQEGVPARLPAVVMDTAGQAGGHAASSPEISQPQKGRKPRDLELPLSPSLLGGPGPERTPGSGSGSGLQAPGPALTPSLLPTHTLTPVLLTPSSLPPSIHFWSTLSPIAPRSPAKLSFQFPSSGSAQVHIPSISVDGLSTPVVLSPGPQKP
# Procedure, shortened: as §1
# [3] = target: T3, GABPA (Homo sapiens, UniProt Q06546 1-454); details: protein: recombinant; tags: N-terminal GST; dsDNA, one strand shown
# T3 sequence: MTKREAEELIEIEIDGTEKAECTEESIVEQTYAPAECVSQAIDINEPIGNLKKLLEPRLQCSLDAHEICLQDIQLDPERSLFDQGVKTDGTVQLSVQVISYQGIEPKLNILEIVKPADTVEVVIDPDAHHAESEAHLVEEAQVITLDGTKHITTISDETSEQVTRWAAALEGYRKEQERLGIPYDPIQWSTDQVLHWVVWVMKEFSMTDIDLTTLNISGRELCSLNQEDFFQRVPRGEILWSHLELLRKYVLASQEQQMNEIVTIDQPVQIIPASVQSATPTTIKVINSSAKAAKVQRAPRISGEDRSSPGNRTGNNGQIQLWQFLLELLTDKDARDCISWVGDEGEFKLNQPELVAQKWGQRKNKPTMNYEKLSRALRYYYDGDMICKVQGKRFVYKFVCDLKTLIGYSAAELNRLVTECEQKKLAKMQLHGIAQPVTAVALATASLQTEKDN
# Procedure, shortened: as §1
# [4] = target: T4, ERG (Homo sapiens, UniProt P11308 1-479); details: protein: recombinant; tags: N-terminal GST; dsDNA, one strand shown
# T4 sequence: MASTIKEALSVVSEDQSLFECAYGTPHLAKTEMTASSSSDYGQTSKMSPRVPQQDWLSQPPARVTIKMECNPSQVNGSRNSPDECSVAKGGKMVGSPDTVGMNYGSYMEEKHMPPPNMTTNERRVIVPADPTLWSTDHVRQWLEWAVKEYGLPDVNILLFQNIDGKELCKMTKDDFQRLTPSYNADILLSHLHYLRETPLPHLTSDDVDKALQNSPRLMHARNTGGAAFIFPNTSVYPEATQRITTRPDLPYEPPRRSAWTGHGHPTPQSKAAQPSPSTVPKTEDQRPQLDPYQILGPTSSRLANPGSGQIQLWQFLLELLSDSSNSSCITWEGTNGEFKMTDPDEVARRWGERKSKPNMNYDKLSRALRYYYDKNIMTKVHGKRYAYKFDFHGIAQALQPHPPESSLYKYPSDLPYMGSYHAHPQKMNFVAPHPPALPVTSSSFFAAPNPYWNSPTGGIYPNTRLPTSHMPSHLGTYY
# Procedure, shortened: as §1
# [5] = target: ELF1 (Homo sapiens, UniProt P32519 1-619); details: protein: recombinant; tags: N-terminal GST; dsDNA, one strand shown
# ELF1, sequence (P32519 whole entry): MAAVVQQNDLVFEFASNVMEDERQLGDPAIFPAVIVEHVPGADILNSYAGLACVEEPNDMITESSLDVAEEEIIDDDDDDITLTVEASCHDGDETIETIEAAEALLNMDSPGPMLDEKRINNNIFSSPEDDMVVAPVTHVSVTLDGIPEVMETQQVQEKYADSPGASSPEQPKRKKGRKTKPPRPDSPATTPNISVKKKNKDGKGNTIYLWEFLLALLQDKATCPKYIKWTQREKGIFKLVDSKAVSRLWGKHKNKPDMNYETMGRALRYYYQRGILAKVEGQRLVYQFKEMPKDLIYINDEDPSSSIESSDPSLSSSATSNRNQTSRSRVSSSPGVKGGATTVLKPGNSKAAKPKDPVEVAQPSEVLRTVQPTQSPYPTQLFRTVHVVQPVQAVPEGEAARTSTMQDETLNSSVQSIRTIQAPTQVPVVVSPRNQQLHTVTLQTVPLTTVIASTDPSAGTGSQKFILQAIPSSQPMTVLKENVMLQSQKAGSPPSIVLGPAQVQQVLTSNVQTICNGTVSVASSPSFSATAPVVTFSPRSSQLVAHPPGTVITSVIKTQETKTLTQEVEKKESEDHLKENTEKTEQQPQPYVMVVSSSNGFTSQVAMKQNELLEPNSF
# Procedure, shortened: as §1
# [6] = target: T5, EHF (Homo sapiens, UniProt Q9NZC4 1-300); details: protein: recombinant; tags: N-terminal GST; dsDNA, one strand shown
# T5 sequence: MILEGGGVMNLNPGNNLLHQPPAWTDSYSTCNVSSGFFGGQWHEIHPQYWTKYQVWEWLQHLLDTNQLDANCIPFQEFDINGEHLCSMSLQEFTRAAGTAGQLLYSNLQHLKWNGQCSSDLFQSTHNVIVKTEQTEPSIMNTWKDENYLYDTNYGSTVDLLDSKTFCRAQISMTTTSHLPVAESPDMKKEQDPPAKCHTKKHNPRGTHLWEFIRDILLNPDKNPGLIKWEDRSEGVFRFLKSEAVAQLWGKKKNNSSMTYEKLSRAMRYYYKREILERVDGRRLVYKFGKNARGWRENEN
# Procedure, shortened: as §1
# [7] = target: SPI1 (Homo sapiens, UniProt P17947 1-270); details: protein: recombinant; tags: N-terminal GST; dsDNA, one strand shown
# Procedure, shortened: as §1
# [8] = target: SPIB (Homo sapiens, UniProt Q01892 1-262); details: protein: recombinant; tags: N-terminal GST; dsDNA, one strand shown
# SPIB, sequence (Q01892 whole entry): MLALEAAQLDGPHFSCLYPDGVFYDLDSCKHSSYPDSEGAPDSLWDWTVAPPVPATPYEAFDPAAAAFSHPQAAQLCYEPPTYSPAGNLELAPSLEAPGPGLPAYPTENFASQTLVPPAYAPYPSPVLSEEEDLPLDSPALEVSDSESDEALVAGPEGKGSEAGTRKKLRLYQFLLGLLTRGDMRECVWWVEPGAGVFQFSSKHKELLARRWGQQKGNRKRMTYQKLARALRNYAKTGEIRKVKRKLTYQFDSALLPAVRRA
# Procedure, shortened: as §1
# [9] = target: T6, ELK3 (Homo sapiens, UniProt P41970 1-407); details: protein: recombinant; tags: N-terminal GST; dsDNA, one strand shown
# T6 sequence: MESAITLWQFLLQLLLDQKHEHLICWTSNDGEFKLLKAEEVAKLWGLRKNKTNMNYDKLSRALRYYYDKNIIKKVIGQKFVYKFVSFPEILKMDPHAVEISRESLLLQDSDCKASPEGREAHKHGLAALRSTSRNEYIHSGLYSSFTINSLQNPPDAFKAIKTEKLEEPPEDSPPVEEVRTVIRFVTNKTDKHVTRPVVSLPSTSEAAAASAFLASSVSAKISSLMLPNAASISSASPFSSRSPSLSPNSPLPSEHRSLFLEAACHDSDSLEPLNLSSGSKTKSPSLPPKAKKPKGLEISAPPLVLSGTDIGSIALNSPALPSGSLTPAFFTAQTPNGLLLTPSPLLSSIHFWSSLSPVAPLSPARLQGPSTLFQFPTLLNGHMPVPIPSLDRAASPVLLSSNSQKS
# Procedure, shortened: as §1
# [10] = target: T7, FEV (Homo sapiens, UniProt Q99581 1-238); details: protein: recombinant; tags: N-terminal GST; dsDNA, one strand shown
# T7 sequence: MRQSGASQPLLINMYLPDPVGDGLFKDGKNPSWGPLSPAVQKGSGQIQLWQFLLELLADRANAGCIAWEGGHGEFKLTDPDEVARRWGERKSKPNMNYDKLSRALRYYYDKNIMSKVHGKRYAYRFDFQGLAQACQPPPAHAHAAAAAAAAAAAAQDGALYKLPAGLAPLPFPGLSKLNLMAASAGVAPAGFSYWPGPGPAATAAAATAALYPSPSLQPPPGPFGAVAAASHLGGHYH
# Procedure, shortened: as §1
# [11] = target: ETV5 (Homo sapiens, UniProt P41161 1-510); details: protein: recombinant; tags: N-terminal GST; dsDNA, one strand shown
# ETV5, sequence (P41161 whole entry): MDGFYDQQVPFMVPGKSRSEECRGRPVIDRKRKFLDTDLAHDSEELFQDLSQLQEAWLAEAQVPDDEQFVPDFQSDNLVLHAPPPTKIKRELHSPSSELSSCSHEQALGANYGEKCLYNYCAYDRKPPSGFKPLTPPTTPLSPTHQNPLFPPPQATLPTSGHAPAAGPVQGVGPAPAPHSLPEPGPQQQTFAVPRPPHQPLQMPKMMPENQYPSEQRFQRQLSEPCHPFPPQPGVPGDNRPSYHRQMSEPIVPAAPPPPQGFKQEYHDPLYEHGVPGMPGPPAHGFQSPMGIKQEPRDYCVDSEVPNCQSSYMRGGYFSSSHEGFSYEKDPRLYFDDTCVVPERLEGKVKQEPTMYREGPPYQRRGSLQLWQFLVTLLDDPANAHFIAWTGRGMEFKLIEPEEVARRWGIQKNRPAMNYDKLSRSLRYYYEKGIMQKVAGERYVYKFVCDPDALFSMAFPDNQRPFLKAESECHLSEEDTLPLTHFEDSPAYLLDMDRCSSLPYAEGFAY
# Procedure, shortened: as §1
# [12] = target: HSF1 (Homo sapiens, UniProt Q00613 1-529); details: protein: recombinant; tags: N-terminal GST; chain copies: 3; dsDNA, one strand shown
# HSF1, sequence (Q00613 whole entry): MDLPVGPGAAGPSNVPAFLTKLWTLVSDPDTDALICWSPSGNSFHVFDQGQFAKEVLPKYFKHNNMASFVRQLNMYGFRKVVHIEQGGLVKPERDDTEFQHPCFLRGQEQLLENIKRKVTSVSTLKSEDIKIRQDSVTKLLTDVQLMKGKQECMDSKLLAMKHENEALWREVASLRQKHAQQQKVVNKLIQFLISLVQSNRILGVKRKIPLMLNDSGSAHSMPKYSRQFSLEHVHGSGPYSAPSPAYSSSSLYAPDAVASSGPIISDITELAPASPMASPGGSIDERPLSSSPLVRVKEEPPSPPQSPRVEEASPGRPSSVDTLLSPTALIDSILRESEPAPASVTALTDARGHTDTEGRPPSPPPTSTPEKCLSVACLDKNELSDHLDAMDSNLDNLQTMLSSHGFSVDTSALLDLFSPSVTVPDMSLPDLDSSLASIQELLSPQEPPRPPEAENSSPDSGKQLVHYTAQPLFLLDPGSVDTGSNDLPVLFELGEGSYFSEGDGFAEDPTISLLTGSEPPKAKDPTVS
# Procedure, shortened: as §1
# [13] = target: T8, SPIC (Homo sapiens, UniProt Q8N5J4 1-248); details: protein: recombinant; tags: N-terminal GST; dsDNA, one strand shown
# T8 sequence: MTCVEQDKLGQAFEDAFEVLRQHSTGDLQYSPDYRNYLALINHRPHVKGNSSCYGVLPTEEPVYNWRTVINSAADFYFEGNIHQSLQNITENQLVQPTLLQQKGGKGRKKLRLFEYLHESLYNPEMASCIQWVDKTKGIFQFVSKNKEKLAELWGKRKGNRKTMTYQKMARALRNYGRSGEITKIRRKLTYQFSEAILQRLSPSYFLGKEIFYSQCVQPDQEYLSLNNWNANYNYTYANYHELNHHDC
# Procedure, shortened: as §1
# [14] = target: ELF4 (Homo sapiens, UniProt Q99607 1-663); details: protein: recombinant; tags: N-terminal GST; dsDNA, one strand shown
# ELF4, sequence (Q99607 whole entry): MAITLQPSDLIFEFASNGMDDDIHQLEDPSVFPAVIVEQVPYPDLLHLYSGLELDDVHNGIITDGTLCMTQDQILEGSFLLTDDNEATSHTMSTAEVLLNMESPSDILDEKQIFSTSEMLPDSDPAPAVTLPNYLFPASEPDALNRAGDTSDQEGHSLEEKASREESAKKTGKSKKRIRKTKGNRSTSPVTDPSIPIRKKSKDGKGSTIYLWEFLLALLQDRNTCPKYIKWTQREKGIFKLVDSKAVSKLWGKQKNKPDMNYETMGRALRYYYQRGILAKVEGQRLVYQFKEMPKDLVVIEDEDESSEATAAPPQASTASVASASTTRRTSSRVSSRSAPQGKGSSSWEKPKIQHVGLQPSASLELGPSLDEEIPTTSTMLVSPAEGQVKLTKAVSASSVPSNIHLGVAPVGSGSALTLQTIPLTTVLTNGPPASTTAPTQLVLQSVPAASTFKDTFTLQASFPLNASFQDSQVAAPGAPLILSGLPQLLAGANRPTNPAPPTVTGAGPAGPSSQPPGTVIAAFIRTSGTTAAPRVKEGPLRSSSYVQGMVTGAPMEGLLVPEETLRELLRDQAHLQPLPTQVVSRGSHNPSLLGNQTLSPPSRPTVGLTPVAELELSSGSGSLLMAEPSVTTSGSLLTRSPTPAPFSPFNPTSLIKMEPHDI
# Procedure, shortened: as §1
# [15] = target: T9, ELK4 (Homo sapiens, UniProt P28324-2 1-405); details: protein: recombinant; tags: N-terminal GST; dsDNA, one strand shown
# T9 sequence: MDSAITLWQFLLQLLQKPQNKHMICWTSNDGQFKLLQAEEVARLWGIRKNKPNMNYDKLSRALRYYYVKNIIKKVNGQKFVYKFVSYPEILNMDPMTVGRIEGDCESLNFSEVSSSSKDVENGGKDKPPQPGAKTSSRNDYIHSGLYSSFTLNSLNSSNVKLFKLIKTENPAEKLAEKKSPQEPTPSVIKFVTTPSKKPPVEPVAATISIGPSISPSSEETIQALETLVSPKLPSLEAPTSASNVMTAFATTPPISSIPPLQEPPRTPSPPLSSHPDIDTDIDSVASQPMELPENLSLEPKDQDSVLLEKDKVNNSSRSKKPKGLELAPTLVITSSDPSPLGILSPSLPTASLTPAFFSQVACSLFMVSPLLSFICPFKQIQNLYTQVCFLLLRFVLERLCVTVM
# Procedure, shortened: as §1
# [16] = target: T10, ETV2 (Homo sapiens, UniProt O00321 1-342); details: protein: recombinant; tags: N-terminal GST; dsDNA, one strand shown
# T10 sequence: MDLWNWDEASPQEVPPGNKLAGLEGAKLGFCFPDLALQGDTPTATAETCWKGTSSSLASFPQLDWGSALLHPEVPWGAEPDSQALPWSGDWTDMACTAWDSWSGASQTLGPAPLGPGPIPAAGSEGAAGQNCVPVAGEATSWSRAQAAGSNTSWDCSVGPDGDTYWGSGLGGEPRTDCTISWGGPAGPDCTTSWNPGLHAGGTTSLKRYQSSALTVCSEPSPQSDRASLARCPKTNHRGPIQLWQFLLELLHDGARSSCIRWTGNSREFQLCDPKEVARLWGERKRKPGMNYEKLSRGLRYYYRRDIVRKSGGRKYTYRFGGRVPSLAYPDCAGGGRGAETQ
# Procedure, shortened: as §1
# [17] = target: T11, ELF3 (Homo sapiens, UniProt P78545 1-371); details: protein: recombinant; tags: N-terminal GST; dsDNA, one strand shown
# T11 sequence: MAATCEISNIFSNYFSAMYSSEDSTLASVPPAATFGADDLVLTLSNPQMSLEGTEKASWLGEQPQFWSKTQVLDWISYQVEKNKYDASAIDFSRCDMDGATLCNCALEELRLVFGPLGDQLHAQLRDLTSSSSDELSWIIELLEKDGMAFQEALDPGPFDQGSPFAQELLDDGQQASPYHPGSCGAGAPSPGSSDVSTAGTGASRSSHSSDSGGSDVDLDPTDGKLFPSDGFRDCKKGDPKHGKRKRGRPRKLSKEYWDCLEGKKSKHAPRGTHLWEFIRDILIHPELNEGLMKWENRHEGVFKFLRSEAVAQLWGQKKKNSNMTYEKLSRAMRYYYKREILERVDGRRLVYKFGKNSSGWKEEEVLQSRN
# Procedure, shortened: as §1
# [18] = target: CRX (Homo sapiens, UniProt O43186 1-299); details: protein: recombinant; tags: N-terminal GST; dsDNA, one strand shown
# CRX, sequence (O43186 whole entry): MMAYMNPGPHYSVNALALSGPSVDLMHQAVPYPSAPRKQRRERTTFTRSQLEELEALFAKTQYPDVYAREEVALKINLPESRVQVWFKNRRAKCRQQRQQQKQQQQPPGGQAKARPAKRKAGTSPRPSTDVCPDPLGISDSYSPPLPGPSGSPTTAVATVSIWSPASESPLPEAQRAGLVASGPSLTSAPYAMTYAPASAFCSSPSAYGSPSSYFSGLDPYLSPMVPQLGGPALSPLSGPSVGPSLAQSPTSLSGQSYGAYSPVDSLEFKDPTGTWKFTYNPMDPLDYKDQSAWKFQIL
# Procedure, shortened: as §1
# [19] = target: ETV1 (Homo sapiens, UniProt P50549 1-477); details: protein: recombinant; tags: N-terminal GST; dsDNA, one strand shown
# ETV1, sequence (P50549 whole entry): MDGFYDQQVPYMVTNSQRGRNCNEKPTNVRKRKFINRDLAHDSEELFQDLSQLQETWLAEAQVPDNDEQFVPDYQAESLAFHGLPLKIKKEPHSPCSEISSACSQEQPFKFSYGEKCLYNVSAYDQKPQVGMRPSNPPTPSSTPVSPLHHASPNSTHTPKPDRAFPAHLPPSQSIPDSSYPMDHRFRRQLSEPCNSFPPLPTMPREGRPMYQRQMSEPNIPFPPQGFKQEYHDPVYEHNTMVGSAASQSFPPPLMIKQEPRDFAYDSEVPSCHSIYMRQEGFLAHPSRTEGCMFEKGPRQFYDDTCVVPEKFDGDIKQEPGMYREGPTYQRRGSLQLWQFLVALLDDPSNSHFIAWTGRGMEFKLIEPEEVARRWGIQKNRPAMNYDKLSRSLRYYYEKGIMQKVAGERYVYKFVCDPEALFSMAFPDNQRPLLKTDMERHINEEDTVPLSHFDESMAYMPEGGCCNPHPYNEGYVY
# Procedure, shortened: as §1
sequence,measurement,setting,value
TCTCAC,binding signal,[1],"1.45 fold enrichment (6-mer frequency, TF over GST control)"
same,binding signal,[2],"1.45 fold enrichment (6-mer frequency, TF over GST control)"
same,binding signal,[3],"1.43 fold enrichment (6-mer frequency, TF over GST control)"
same,binding signal,[4],"1.41 fold enrichment (6-mer frequency, TF over GST control)"
same,binding signal,[5],"1.39 fold enrichment (6-mer frequency, TF over GST control)"
same,binding signal,[6],"1.39 fold enrichment (6-mer frequency, TF over GST control)"
same,binding signal,[7],"1.36 fold enrichment (6-mer frequency, TF over GST control)"
same,binding signal,[8],"1.48 fold enrichment (6-mer frequency, TF over GST control)"
same,binding signal,[9],"1.58 fold enrichment (6-mer frequency, TF over GST control)"
same,binding signal,[10],"1.47 fold enrichment (6-mer frequency, TF over GST control)"
same,binding signal,[11],"1.34 fold enrichment (6-mer frequency, TF over GST control)"
same,binding signal,[12],"1.3 fold enrichment (6-mer frequency, TF over GST control)"
same,binding signal,[13],"1.55 fold enrichment (6-mer frequency, TF over GST control)"
same,binding signal,[14],"1.37 fold enrichment (6-mer frequency, TF over GST control)"
same,binding signal,[15],"1.35 fold enrichment (6-mer frequency, TF over GST control)"
same,binding signal,[16],"1.18 fold enrichment (6-mer frequency, TF over GST control)"
same,binding signal,[17],"1.42 fold enrichment (6-mer frequency, TF over GST control)"
same,binding signal,[18],"1.33 fold enrichment (6-mer frequency, TF over GST control)"
same,binding signal,[19],"1.3 fold enrichment (6-mer frequency, TF over GST control)"
